CHO-K1 Ca antag = M1 antagonist counterscreen hit in parental CHO-K1 cells. 360,000 tested, 0.6% active. AID 602250. ATP-induced calcium, Fluo-8 fluorescence. inhibition, % at 3 µM;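 active means inhibition above a per-plate cutoff, the plate's mean sample inhibition plus 3 SD, cut at about 24% in these data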;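 further: 0% = DMSO plus EC80 ATP and 100% = DMSO alone without ATP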
M1 PAM = potentiates human M1 receptor response to acetylcholine. CHO-K1 hM1, Fluo-8 calcium fluorescence, ACh EC20; 0% = ACh EC20, 100% = maximal ACh. activation, % at 3 µM. P11229. 360,000 tested, 0.088% active; in the data active means activation above about 19%, passing the limit was not always enough
Target sequence (P11229 whole entry, looked up): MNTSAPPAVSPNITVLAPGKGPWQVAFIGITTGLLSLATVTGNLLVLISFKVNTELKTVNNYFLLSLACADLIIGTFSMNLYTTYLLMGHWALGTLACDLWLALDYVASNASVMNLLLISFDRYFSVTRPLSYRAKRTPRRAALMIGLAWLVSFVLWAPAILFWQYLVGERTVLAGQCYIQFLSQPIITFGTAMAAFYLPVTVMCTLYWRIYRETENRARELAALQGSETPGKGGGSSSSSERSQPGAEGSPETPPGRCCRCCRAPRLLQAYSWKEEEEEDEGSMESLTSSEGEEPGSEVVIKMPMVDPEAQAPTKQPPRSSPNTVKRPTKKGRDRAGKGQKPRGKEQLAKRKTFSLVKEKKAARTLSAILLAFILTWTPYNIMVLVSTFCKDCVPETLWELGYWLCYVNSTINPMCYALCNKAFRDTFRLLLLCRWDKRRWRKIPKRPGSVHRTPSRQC
M1 antag = human CHRM1 antagonism. CHO-K1 hM1, Fluo-8 calcium fluorescence, ACh EC80 antagonist. inhibition, % at 3 µM. AID 588852. P11229. 360,000 tested, 1.3% active;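 active means percent inhibition above its own plate's cutoff, namely the mean of that plate's compound wells plus 3 SD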;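 further: peak over basal fluorescence ratio during 140 s after agonist addition; 0% = ACh EC80 plus DMSO and 100% = DMSO alone without agonist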
M1 ag = agonists of human M1 muscarinic receptor | CHO-K1 hM1, Fluo-8 calcium fluorescence, agonist mode; 0% DMSO, 100% acetylcholine EC100 | 360,000 tested, 0.33% active | activation, % at 3 µM;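 active means activation above the run's mean compound activation plus 3 SD, cut at about 16% in these data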;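 further: peak over basal fluorescence ratio within a 140 s kinetic read after compound addition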
CHO-K1 Ca ag = nonselective activator or artifact in parental CHO-K1 cells; Fluo-8 calcium fluorescence; scaled to maximal ATP response, vehicle zero; activation, % at 3 µM; 360,000 tested, 0.48% active; AID 602248; in the data active means activation above about 15%;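 further: untransfected CHO-K1 host cells lacking M1 receptor as counterscreen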
M1 PAM parental = counter-screen for M1 PAMs: effect in parental CHO-K1 cells; ATP EC20, Fluo-8 calcium fluorescence; 0% at ATP EC20, 100% at ATP max; activation, % at 3 µM; 360,000 tested, 0.02% active;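 active means activation above the run cutoff, the mean activation of all test compounds plus 3 SD, cut at about 40% in these data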;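 further: peak over basal fluorescence ratio in a 140 s read after ATP addition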
The depositor's hits bear a star; ! = not confirmed by another sample. A selection: hits, their analogues and other compounds. The true share with any hit is near 2.3%.

SMILES	CHO-K1 Ca antag	M1 PAM	M1 antag	M1 ag	CHO-K1 Ca ag	M1 PAM parental
O=S(=O)(c1ccc(Cl)cc1)N1CCN(C(=S)Nc2ccccc2F)CC1	-3.8	8.0	3.2	0.6	17.1*	8.4
O=C(NNC(=S)NC(=O)c1ccco1)c1ccc(F)cc1	1.4	8.9	-2.3	3.9	23.9*	20.1
O=C(CN1CCCCC1)Nc1ccc(S(=O)(=O)c2ccc(NC(=O)CN3CCCCC3)cc2)cc1	-13.7	9.0	-18.7	-3.2	1.0	12.2
CCn1c(C)cc2c(c1=O)C(c1ccc3c(c1)OCO3)C(C#N)=C(N)O2 (stereo not drawn)	-2.1	-34.4	65.7*	-14.6	0.0	-0.3
CCN(CC)S(=O)(=O)c1ccc(C(=O)Nc2ccc(Cc3ccncc3)cc2)cc1	16.3	-14.0	26.1	0.3	15.4*	-21.4
CC(=O)C1=CCC(c2ccccc2)N(S(=O)(=O)c2cccc(C)c2)C1 (stereo not drawn)	10.6	0.0	2.3	-10.2	1.1	13.5
CC1CSC(N(C(=O)c2ccc(S(C)(=O)=O)cc2)c2ccc(Cl)cc2)=N1 (stereo not drawn)	-3.7	-1.1	-1.6	-0.8	15.8*	9.2
CC(C)C1C(=O)N(Cc2cn(CCC3OCCCO3)nn2)CCS(=O)(=O)N1Cc1ccc(-c2ccc(Cl)nc2)cc1 (stereo not drawn)	-0.3	-2.0	-1.8	-3.4	4.9	7.8
Cc1cccn2c(=S)[nH]nc12	26.3*	-3.5	10.3	-0.1	0.3	-13.3
O=C(CN1C(=O)C(=O)c2ccccc21)NCCc1ccccc1	-13.7	12.4	-10.3	1.4	1.8	18.6
Cc1ccccc1NC(=O)CC(=O)Nc1ccccc1C	-7.6	0.5	1.9	-3.1	1.0	7.4
Cc1ccc(-n2nc(C(=O)c3ccccc3)n3c(=O)cc(-c4ccccc4)nc23)cc1	-3.3	-5.8	37.3*	-4.1	0.8	17.7
Cc1onc(-c2c(Cl)cccc2Cl)c1C(=O)N1CCc2ccccc2C1	-10.2	-23.1	40.7*	-6.3	0.2	19.9
O=[N+]([O-])c1ccc(C(=S)N2CCCC2)cc1	-8.0	1.4	-7.3	-5.2	0.2	-4.0
Cc1ccc(Cl)c2c1=NC(=O)C=2c1[nH]c(=S)[nH]c1O	4.7	-0.3	7.8	1.2	17.1*	12.4
COc1ccc(OCC(=O)N2CCC3(CC2)CC(=O)c2ccccc2O3)cc1	-10.1	6.6	-8.0	-2.9	1.4	5.2
Cc1ccc(C2CC(=O)c3cnc(N4CCN(c5ccccc5)CC4)nc3C2)cc1 (stereo not drawn)	-3.1	5.8	0.2	-4.6	2.3	18.3
CCCCCCCCN1[C@@H](CC(=O)O)c2ccc(C(F)(F)F)cc2S1(=O)=O	-10.7	7.0	-2.5	-7.5	0.0	8.0
CN(C)C(=O)c1ccc(NC(=O)COc2cccc3c2OC(C)(C)C3)cc1	-1.2	-4.4	10.3	-3.4	1.5	8.8
Cc1cc(=O)[nH]c(NN=C2CCC(C(C)(C)C)CC2)n1 (stereo not drawn)	-4.9	8.1	3.0	-6.7	19.3*	17.8
N#Cc1cccc(NC(=O)CSc2nnc(C3CC3)n2C2CC2)c1	-5.8	7.8	-5.5	-3.9	1.7	26.4
CC(C)c1ccc(N2C(=O)CSC23C(=O)N2CCCc4cccc3c42)cc1 (stereo not drawn)	-5.1	-20.7	98.4*	-8.4	0.6	20.6
COc1ccc(NS(=O)(=O)c2ccc3c(c2)OCCO3)cc1OC	36.1*	-13.3	26.0*	2.4	14.1	-1.8
Cc1ncoc1C(=O)NC1CCCc2c1cnn2-c1ccc(C(C)(C)C)cc1 (stereo not drawn)	6.5	-6.6	26.0	2.8	10.9	3.1
O=C(CN1CCCCC1)N1CCCc2ccccc21	-17.7	-8.6	7.9	-15.1	0.4	13.9
Cc1c(C(=O)NCc2ccc([N+](=O)[O-])cc2)sc(=O)n1Cc1ccc2c(c1)OCO2	-6.0	-17.0	7.4	18.7*	11.0	13.3
CC(=O)NC(c1ccccc1)c1nc(-c2cccc(CO)c2)cs1 (stereo not drawn)	3.0	-2.4	2.2	-1.9	-0.2	1.8
CC(C)Cn1c2c(c(O)c(C(=O)Nc3ccc(F)cc3)c1=O)CCCC2	25.3*	0.9	8.3	0.0	-0.3	-5.1
O=C(NCc1cccs1)c1ccc(S(=O)(=O)N2CCOCC2)cc1	-14.4	9.1	-9.6	-3.2	1.2	17.3
